# Source: ChEMBL document CHEMBL3988442, “University of Dundee, Small-Polar-MMV Screening Library” (2021)
# For some assays here: Measured potencies and affinities stand elsewhere.
# Columns and labels:
# Parameters in all cases: scale not given: direction of the effect not stated beside the values
# [1] = target: Protein translocase subunit SecA (Escherichia coli (strain K12)) (UniProt P10408); test: Assay to Identify E. coli SecA ATPase Inhibitors; type: functional; details: 30 µM
# [2] = target: T1, Ubiquitin-activating enzyme e1, putative (Leishmania donovani (strain BPK282A1)) (UniProt E9BSI1); test: Leishmania donovani Ubiquitin Activating Enzyme (LdE1); type: functional; details: 30 µM
# T1 sequence (whole entry): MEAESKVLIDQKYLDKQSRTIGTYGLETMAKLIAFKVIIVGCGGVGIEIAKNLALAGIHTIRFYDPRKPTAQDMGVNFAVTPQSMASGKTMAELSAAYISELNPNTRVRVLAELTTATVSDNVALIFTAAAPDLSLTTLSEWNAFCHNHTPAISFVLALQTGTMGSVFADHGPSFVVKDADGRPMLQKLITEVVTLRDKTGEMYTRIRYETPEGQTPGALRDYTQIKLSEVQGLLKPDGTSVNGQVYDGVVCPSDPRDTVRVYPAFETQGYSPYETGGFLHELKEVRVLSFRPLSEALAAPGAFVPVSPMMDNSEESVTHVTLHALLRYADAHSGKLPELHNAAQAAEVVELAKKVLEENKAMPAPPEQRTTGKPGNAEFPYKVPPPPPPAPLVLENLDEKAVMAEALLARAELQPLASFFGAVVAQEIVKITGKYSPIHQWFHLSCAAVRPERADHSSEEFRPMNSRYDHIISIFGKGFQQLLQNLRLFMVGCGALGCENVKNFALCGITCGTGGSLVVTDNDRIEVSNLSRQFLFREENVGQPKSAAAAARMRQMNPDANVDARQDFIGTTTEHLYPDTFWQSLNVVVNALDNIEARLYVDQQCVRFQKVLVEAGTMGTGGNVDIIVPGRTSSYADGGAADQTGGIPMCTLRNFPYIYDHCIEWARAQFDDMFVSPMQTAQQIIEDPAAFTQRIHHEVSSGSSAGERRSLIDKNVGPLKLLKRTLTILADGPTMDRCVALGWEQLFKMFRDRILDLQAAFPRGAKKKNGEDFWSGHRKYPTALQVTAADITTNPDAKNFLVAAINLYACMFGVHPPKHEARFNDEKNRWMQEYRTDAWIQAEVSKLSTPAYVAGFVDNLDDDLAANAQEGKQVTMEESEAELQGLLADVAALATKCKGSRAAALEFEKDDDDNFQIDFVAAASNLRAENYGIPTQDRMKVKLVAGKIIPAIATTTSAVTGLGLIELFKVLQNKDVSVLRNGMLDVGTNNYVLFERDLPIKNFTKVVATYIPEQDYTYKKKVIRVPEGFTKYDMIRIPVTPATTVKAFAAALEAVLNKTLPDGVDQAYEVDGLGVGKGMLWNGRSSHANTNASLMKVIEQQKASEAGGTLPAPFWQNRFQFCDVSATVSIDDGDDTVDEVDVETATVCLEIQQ
# [3] = target: AMP-activated protein kinase, AMPK (Homo sapiens) (UniProt P54646+O43741+P54619+Q9UGJ0+Q9Y478+Q13131+Q9UGI9); test: AMP-dependent Kinase enzyme assay. An in vitro enzyme assay that detects ADP turnover that is directly proportional to AMPK activity. This uses naive AMPK that is activated during the assay with MK-8722; type: functional; details: 30 µM
# [4] = target: Sialic acid-binding Ig-like lectin 9 (Homo sapiens) (UniProt Q9Y336); test: Hs-Siglec9 ALPHAscreen SOP 20170721; details: 10 µM
# Trypanosoma cruzi = test: Trypanosoma cruzi phosphomannomutase and mannose-1-phosphate guanylyltransferase assay; type: functional; details: 10 µM
# [5] = target: T2, Arginase-2, mitochondrial (Homo sapiens) (UniProt P78540); test: in vitro enzyme assay to detect the production of urea directly proportional to the activity of Arginase II; type: functional; details: 33.3 µM; further: in the data most compounds retested in dose-response had high values
# T2 sequence (whole entry): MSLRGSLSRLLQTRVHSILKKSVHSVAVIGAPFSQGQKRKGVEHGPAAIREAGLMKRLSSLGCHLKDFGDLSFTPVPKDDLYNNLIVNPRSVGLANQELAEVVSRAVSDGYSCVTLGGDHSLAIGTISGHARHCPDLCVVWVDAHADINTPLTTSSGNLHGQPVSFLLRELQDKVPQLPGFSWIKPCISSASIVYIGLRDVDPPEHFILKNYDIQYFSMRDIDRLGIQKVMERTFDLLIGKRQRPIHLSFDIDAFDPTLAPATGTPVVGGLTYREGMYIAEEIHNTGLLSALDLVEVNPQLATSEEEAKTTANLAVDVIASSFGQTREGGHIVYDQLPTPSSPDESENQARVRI
# [6] = target: T3, Proteasome subunit beta (Trypanosoma cruzi) (UniProt O96673); test: Trypanosoma cruzi proteasome chymotrypsin-like activity (TcProtChymo) assay.; further: in the data most compounds retested in dose-response had high values; type: functional; details: 9.37 µM
# T3 sequence (whole entry): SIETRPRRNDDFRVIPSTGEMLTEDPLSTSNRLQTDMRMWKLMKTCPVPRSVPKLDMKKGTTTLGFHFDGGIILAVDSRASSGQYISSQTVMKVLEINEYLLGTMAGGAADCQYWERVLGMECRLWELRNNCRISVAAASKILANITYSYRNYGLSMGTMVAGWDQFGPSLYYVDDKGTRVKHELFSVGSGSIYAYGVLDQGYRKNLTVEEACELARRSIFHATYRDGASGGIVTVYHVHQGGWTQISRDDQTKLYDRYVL
# Homo sapiens = species: Homo sapiens; test: To identify inhibition of the IFN signalling (Jak-Stat) pathway via expression of an eGFP reporter gene under the control of an IFN-stimulated response element (ISRE) containing MxA promoter.; type: functional; details: 30 µM
# [7] = target: T4, Tyrosyl-tRNA synthetase, putative (Trypanosoma cruzi (strain CL Brener)) (UniProt Q4DSP6); test: Trypanosoma cruzi tyrosyl tRNA synthetase (TcYRS) _High Tyrosine SOP; type: functional; details: 30 µM; further: in the data most compounds retested in dose-response had high values
# T4 sequence (whole entry): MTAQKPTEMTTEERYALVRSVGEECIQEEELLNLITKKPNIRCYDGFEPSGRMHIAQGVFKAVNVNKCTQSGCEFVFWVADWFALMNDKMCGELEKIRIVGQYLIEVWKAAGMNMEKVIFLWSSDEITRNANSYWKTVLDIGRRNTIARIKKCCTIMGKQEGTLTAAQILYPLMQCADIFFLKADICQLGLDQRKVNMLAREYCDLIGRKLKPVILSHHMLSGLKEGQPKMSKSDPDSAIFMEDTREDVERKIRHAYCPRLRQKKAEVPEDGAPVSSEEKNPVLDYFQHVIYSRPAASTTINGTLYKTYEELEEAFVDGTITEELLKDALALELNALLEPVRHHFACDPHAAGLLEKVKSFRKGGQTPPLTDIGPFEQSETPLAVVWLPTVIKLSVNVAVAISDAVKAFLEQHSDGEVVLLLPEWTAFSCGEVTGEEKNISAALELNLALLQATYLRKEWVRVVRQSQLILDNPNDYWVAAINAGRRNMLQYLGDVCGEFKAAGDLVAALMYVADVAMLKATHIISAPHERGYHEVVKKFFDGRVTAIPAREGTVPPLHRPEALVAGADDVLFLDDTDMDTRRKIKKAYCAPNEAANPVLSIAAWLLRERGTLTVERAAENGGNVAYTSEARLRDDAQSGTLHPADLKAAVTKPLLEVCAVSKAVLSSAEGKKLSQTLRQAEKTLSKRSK
# [8] = target: T4, Tyrosyl-tRNA synthetase, putative (Trypanosoma cruzi (strain CL Brener)); test: Trypanosoma cruzi tyrosyl tRNA synthetase (TcYRS) SOP; type: functional; details: 30 µM
# [9] = target: Chromo domain-containing protein 1 (Saccharomyces cerevisiae (strain ATCC 204508 / S288c) (Baker's yeast)) (UniProt P32657); test: ScCHD-1 Enzyme Inhibition Assay; type: functional; details: 30 µM; further: in the data most compounds retested in dose-response had high values
# Chromo domain-containing protein 1 (Saccharomyces cerevisiae (strain ATCC 204508 / S288c) (Baker's yeast)), sequence (P32657 whole entry, the tested form may be a part): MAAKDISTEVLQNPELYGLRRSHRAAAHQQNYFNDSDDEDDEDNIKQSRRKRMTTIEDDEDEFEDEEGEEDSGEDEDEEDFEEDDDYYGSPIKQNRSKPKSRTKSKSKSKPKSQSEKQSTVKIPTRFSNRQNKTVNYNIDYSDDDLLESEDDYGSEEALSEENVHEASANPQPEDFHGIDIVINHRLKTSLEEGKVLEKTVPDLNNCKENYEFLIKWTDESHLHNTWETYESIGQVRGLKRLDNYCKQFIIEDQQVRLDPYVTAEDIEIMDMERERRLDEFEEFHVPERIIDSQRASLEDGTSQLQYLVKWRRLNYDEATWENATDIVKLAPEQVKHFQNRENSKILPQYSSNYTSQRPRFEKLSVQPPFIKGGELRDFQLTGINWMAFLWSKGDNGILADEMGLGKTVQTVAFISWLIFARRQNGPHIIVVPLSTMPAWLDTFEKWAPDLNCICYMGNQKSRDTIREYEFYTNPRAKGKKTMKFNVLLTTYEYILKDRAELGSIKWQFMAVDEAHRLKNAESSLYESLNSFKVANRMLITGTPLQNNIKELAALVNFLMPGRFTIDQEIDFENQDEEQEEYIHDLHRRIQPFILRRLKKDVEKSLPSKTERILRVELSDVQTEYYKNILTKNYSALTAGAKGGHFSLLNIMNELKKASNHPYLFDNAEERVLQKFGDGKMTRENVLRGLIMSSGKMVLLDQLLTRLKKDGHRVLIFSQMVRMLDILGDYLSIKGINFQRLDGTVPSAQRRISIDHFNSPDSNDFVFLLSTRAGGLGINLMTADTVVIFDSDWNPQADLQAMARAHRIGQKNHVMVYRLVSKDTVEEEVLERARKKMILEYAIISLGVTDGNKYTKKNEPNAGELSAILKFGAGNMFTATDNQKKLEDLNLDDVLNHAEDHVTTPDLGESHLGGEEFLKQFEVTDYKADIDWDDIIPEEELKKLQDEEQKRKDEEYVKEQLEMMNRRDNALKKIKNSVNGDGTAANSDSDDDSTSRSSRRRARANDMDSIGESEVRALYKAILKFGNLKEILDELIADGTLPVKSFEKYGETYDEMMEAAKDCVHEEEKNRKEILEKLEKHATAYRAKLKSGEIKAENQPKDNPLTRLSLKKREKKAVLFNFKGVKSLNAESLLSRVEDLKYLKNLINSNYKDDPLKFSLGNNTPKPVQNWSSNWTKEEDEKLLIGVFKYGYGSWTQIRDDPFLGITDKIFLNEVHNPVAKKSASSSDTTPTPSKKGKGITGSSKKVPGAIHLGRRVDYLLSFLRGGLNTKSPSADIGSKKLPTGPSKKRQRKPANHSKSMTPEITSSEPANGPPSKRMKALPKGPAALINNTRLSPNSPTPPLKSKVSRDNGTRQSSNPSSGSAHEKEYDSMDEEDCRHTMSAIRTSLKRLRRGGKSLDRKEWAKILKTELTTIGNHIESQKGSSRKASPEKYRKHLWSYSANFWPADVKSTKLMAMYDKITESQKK
# Sialic acid-binding Ig-like lectin 9 (Homo sapiens), sequence (Q9Y336 whole entry): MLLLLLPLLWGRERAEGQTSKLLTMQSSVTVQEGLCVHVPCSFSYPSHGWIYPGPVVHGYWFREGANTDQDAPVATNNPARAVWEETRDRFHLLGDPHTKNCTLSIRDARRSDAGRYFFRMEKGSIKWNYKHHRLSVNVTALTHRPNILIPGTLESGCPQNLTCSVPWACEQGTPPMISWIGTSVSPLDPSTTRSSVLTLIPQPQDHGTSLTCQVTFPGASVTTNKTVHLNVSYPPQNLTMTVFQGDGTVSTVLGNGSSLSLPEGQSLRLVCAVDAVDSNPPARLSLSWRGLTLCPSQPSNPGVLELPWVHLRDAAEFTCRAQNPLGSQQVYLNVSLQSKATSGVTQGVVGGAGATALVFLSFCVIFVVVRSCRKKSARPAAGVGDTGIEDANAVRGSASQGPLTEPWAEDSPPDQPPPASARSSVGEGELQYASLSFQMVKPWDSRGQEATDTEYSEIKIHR
# Protein translocase subunit SecA (Escherichia coli (strain K12)), sequence (P10408 whole entry): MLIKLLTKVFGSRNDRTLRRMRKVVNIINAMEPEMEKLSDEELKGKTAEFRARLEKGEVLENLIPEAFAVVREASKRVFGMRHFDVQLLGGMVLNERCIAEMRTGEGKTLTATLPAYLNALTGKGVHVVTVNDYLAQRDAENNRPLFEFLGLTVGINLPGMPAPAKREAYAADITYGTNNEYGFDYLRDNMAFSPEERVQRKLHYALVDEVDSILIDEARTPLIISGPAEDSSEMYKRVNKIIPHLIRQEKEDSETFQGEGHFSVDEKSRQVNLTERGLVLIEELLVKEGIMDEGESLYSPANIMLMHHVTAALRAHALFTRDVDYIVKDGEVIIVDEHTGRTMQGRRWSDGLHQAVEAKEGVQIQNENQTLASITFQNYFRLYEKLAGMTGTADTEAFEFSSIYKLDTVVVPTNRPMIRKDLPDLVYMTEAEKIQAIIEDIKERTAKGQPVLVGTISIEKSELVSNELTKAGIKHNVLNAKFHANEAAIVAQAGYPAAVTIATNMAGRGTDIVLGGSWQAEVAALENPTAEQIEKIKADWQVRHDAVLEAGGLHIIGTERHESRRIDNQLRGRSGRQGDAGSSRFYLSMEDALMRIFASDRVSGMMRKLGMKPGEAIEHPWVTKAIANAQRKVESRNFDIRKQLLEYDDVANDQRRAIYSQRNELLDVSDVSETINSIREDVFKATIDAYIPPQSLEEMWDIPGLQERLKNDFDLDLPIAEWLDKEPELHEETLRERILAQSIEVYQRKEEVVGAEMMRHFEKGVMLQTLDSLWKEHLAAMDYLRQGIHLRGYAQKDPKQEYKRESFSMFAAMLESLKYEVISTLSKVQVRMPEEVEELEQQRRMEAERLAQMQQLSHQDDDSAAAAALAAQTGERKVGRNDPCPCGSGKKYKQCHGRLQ
SMILES,Percent Effect [1] [%],Percent Effect [2] [%],Percent Effect [3] [%],Percent Effect [4] [%],Percent Effect (Trypanosoma cruzi) [%],Percent Effect [5] [%],Percent Effect [6] [%],Percent Effect (Homo sapiens) [%],Percent Effect [7] [%],Percent Effect [8] [%],Percent Effect [9] [%]
CN(C)CC(=O)N1CCC2(CC1)CN(c1ccsc1)C(=O)CO2,-9.33,2.67,3.11,-6.49,-4.33,-0.233,3.96,15.6,0,-3.85,-3.46
Cc1cccc2c1cnn2CCC(=O)NCC(=O)N(C)C,-1.87,1.33,12.2,7.1,-6.68,-10,14.2,3.37,4.23,7.69,-10.3
CCN1CCN(C2CCN(Cc3cc(C)on3)CC2)C1=O,-6.77,5.06,1.9,-3.3,8.21,-3.04,7.94,1.37,3.45,8.86,-13.6
COc1cccc(CN2CCN(C(=O)CN3CCOCC3)CC2)n1,0.629,-10.5,-3.06,3.57,4.76,3.6,4.99,7.19,2.46,6.17,2.89
O=C(Cc1ccc2c(c1)CCCC2)NCCc1ccccn1,-2.72,-7.89,-4.68,-1.25,0.0934,1.44,16.2,12.1,7.39,23.5,-7.01
CC(=O)N1CCCCC1c1cc(CO)[nH]n1 (stereo unspecified),-1.55,1.35,7,5.31,1.78,2.09,12.3,10.5,3.23,6.49,9.52
N#Cc1ccc(OCCNc2cccc(C(=O)N3CCOCC3)c2)cc1,-3.6,15.6,-1.62,14.6,6.98,-8.28,17.1,16.8,2.15,13.6,0.249
Cc1cc(C(F)(F)F)c2c(C3CCN(S(=O)(=O)N(C)C)CC3)noc2n1,-2.53,12.2,6.65,11.8,-0.395,1.62,6.55,3.27,6.45,16.9,-15.2
CC(C)Nc1nc2c(cc1C(=O)N(C)C)CCNCC2,-4.01,16,4.22,9.77,-0.772,-24.6,5.47,-7.58,0,-7.5,-4.61
CSc1ccccc1CN1CCn2nc(CNC(C)=O)cc2C1,0.00499,11,1.85,8.13,2.35,18.2,18.6,15.7,6.45,20,-3.35
CC(C)N1CCC(N2CCN(C3CCC3)CC2CCO)CC1 (stereo unspecified),-2.22,1.39,-21.6,12,5.73,20.8,-1.75,-10.3,2.1,5.13,0.447
CCOCCCNc1nc(O)cc(C2CC(=O)N(C)C2)n1 (stereo unspecified),-3.32,6.76,-1.4,1.36,3.95,-4.41,9.83,-10.5,1.07,9.09,-25.9
CCc1c(C(=O)NC2CCS(=O)(=O)C2)cnn1-c1ccc(F)cc1 (stereo unspecified),-2.17,15.2,-2.59,-6.54,8.21,1.9,7.29,-14.4,7.39,21.5,-5.38
Cc1cc(CN2CCN(C(=O)c3sccc3C3CC3)CC2)on1,-1.18,10.4,2.54,-6.72,-7.35,1.05,9.62,18.1,4.76,18.8,-15.4
CC(C(=O)Nc1ccc(N2CCCC2)nc1)n1ccnc1 (stereo unspecified),-1.03,5.41,-13.4,11.1,0.0943,-8.82,8.65,28.6,5.42,16.1,-8.67
CN(Cc1cnn(C)c1)C(=O)NCc1nnc2n1CCC2,-4.33,10.1,2.17,6.31,4.06,1.52,-0.901,3.9,5.42,8.86,-6.73
